MCF10A rerep – DNA re-replication induction in MCF 10a cells. actives 2.9% (n = 350,000). AID 624296. MCF 10A DNA re-replication, Hoechst nuclear intensity, 48 h. Potency, µM (top dose mostly 46.1 µM), without a hit: top-dose activity, positive = re-replication, hits mostly activators; further: % of control where 0% means no effect; nearly all actives have a fitted effect of over 50% in size
HT1080-NT tox – kills 2HG-producing HT-1080-NT fibrosarcoma cells; HT-1080-NT fibrosarcoma viability, CellTiter-Glo ATP luminescence, 48 h; Potency, µM (top dose mostly 46.1 µM), inactives show top-dose activity, negative = less viability, hits mostly cytotoxic; actives 1.6% (n = 360,000);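 further: NT is the 2HG producing partner of a matched IDH1 knockdown line; 0% = DMSO-treated cells and -100% = media-only wells without cells; nearly all actives have a fitted effect of over 55% in size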
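HT-1080-NT fibrosarcoma cells (2HG-overproducing), 750 cells/well in RPMI with 5% FBS, dosed after 2 h and incubated 48 h at 37C. CellTiter-Glo luminescence normalized to DMSO and no-cell wells; concentration-response curves fitted and classed.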
KB-3-1 tox – kills parental KB-3-1 adenocarcinoma cells; actives 1.4% (n = 400,000); AID 1347075; KB-3-1 viability, CellTiter-Glo ATP luminescence, 72 h; Potency, µM (series often up to 46.1 µM), actives largely listed as cytotoxic; further: on the % scale 0 is the no-effect control and ±100 the full control effect; nearly all actives have a fitted effect of over 60% in size
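KB-3-1 parental drug-naive adenocarcinoma cells in DMEM/10% FBS, incubated 72 h at 37 C with pin-transferred compounds across a concentration series. Viability by CellTiter-Glo luminescence; concentration-response curves fitted after normalization.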
SW480 rerep – inducers of DNA re-replication in SW480 colon cancer cells | SW480 DNA re-replication, Hoechst DNA content imaging, 48 h | Potency, µM (series often up to 46.1 µM), for the others: top-dose re-replication activation, actives largely listed as activators | actives 1.8% (n = 340,000) | AID 624297; further: % of control where 0% means no effect; nearly all actives have a fitted effect of over 55% in size
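SW480 cells exposed to compounds for 48 hr at 37 C, 5% CO2, then Hoechst-stained 40 min. Nuclear DNA content imaged by fluorescence scanning (405 nm excitation, 500-530 nm emission); re-replication scored as increased high-intensity nuclei.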
KB-V1 MDR tox – KB-V1 MDR subline cytotoxicity; KB-V1 MDR cells viability, CellTiter-Glo, 72 h; Potency, µM (highest dose often 46.1 µM), most hits filed as cytotoxic; actives 3.4% (n = 400,000); AID 1347076; further: on the % scale 0 is the no-effect control and ±100 the full control effect; nearly all actives have a fitted effect of over 60% in size
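Readout: CellTiter-Glo luminescence, 10 min after addition. Cells: KB-V1 MDR subline, 72 h at 37 degrees C with compound. Analysis: corrected, normalized data fitted to concentration-effect curves.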
HT1080 IDH1KD tx – HT-1080 IDH1 knockdown cell toxicity (counter line); Potency, µM (titrated, usually from 46.1 µM), without a hit: at the highest dose activity, negative = toxicity, actives largely listed as cytotoxic; AID 686971; actives 2% (n = 360,000); HT-1080 IDH1 knockdown viability, ATP luminescence, 48 h;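 further: 0% = DMSO wells and -100% = cell-free medium wells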
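Assay cells: HT-1080 with IDH1 knockdown, 750 per well, RPMI/5% FBS. Exposure: 48 h at 37 °C following 2 h pre-incubation. Read: CellTiter-Glo luminescence; fitted concentration-response, curve class assigned.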
The depositor's hits bear a star; [ ] = another dose, or the depositor's remark. An excerpt weighted towards active compounds, which were near 8% of everything screened. The call rests on the fitted dose curve; in most records, active means well fitted curve in the direction sought with a large enough effect; inconclusive means small, poorly fitted or top-dose-only effect, or another doubt; inactive means no such curve, though single readings can be large; an effect the other way counts as inactive or inconclusive. Potency means the concentration at half of the fitted maximal effect.

CCOC(=O)C(=CNc1cc(C)nn1-c1ccccc1)C(=O)OCC was read as MCF10A rerep -4.7%, HT1080-NT tox -14.6%, KB-3-1 tox inactive, SW480 rerep -1.1%, KB-V1 MDR tox 4.61µM* and HT1080 IDH1KD tx -25.3%.
COc1cc(C(=O)NC2CC3CCCC(C2)N3CC(=O)Nc2ccccc2)cc(OC)c1OC (stereo not given) was read as MCF10A rerep -0.9%, HT1080-NT tox 0.8%, KB-3-1 tox inactive, SW480 rerep 0.7%, KB-V1 MDR tox inactive and HT1080 IDH1KD tx -10.2%.
`Cc1ccc(S(=O)(=O)N2CCN(c3nc(-c4cncs4)nc4ccccc34)CC2)cc1` gave HT1080-NT tox 6.4% and HT1080 IDH1KD tx 2.0%.
Cc1cc(CC(C)C)n(-c2nc3ccccc3c(=O)n2OCc2ccccc2)n1 was read as MCF10A rerep 26.6%, HT1080-NT tox -13.3%, KB-3-1 tox inconclusive, SW480 rerep 3.7%, KB-V1 MDR tox 9.2µM* and HT1080 IDH1KD tx -14.3%.
`CN(C)CCCNc1nc2cc(-c3ccc(F)cc3)sc2c(=O)n1C` gave HT1080-NT tox inconclusive, KB-3-1 tox inactive, KB-V1 MDR tox inactive and HT1080 IDH1KD tx 16.4µM*.
Cc1ccc(C)c(CNC(=O)c2cnc3sc(N4CCCC4)nn3c2=O)c1 was read as KB-3-1 tox inactive and KB-V1 MDR tox inactive.
Screening Cc1ccc2c(c1)c1c(n2CC(O)Cn2c(C)nc3ccccc32)/C(=N\O)CCC1 (stereo not given) returned MCF10A rerep inconclusive, HT1080-NT tox 20.6µM*, KB-3-1 tox inconclusive, SW480 rerep -1.5%[9.22 µM], KB-V1 MDR tox inconclusive and HT1080 IDH1KD tx inconclusive.
For CCOc1ccc(OCC)c(NC(=O)C2COc3ccccc3O2)c1 (stereo not given) the results were MCF10A rerep inconclusive, HT1080-NT tox 1.7%, KB-3-1 tox inactive, SW480 rerep 1.8%, KB-V1 MDR tox 20.6µM* and HT1080 IDH1KD tx -10.5%.
CCOC(=O)c1cc2c(=O)n3ccccc3nc2n(CC2CCCO2)c1=NC(=O)c1ccc(OC)cc1OC (stereo not given) was read as KB-3-1 tox inactive and KB-V1 MDR tox inactive.
`Cc1ccc(C=Nc2ccccc2C(N)=O)s1` gave MCF10A rerep 3.66µM*, HT1080-NT tox 5.17µM*, KB-3-1 tox 23.1µM*, SW480 rerep 4.61µM*, KB-V1 MDR tox inactive and HT1080 IDH1KD tx 3.26µM*.
`CCC(C)NC(=O)c1cnn(-c2ccc(Cl)cc2)c1C1CCN(C(=O)OC(C)(C)C)CC1` (stereo not given) gave KB-3-1 tox inactive and KB-V1 MDR tox inactive.
`O=C(N/N=C/c1cc([N+](=O)[O-])ccc1O)C(O)(c1ccccc1)c1ccccc1` gave MCF10A rerep inconclusive, HT1080-NT tox -15.9%, KB-3-1 tox inconclusive, SW480 rerep 20.6µM*, KB-V1 MDR tox inactive and HT1080 IDH1KD tx inconclusive.
CC(C)(C)c1ccc(-n2ncc3c2CCCC3NC(=O)CN2CCCC2=O)cc1 (stereo not given) was read as MCF10A rerep 8.1%, HT1080-NT tox inconclusive, KB-3-1 tox inconclusive, SW480 rerep -2.4%, KB-V1 MDR tox 8.2µM* and HT1080 IDH1KD tx 0.7%.
`OC1CCCN(CC(O)COc2ccc(-c3ccccc3)cc2)C1` (stereo not given) gave MCF10A rerep inconclusive, HT1080-NT tox inconclusive, KB-3-1 tox inactive, SW480 rerep 14.7%, KB-V1 MDR tox inconclusive and HT1080 IDH1KD tx inconclusive.
`CCN1CCOC(=O)C1CC(=O)Nc1ccc(Br)cc1` (stereo not given) gave KB-3-1 tox inactive and KB-V1 MDR tox inactive.
For CCc1ccc(N(C(=O)c2snc(C(N)=O)c2N)C(C(=O)NCC2CCCO2)c2cccs2)cc1 (stereo not given) the results were MCF10A rerep 18.4µM*, HT1080-NT tox -2.0%, KB-3-1 tox inactive, SW480 rerep inconclusive, KB-V1 MDR tox inactive and HT1080 IDH1KD tx -25.2%.
